The supplement of paper PMC10646978
± gives the standard deviation.

Assays:
Settings in all cases: modulator concentration 10 µM
[1] = test system: RAW-Dual (murine macrophage reporter line); assay: NF-kB reporter (SEAP) activity fold change vs agonist alone; higher = enhanced NF-kB activity
Method in brief: (§1)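 RAW-Dual murine macrophage reporter cells were plated at 50 000 per well in 384-well plates, pin-transferred compound to 10 μM final, and pre-incubated for 1 hour at 37 °C before a PRR agonist was added and the cells incubated overnight. NF-κB activity was read from supernatant SEAP with QUANTI-Blue at 620 nm absorbance, and IRF activity from Lucia luciferase with QUANTI-Luc by luminescence. Each signal was expressed as fold change by dividing by the mean agonist-only control on the same plate. Two replicate plates were averaged, with errors obtained by propagation.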

[2] = test system: RAW-Dual (murine macrophage reporter line); assay: IRF reporter (Lucia luciferase) activity fold change vs agonist alone; higher = enhanced IRF activity
Method in brief: as §1

[3] = test system: RAW-Dual (murine macrophage reporter line); assay: viability score (confluency relative to resting cells, overnight) (fraction); higher = more viable, active = viable (0.7 or more)
Method in brief: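 RAW-Dual macrophages in 384-well plates were exposed overnight to compound at 10 μM final. Confluency was imaged with IncuCyte, and two confluency masks were generated with IncuCyte software over all imaged wells. The viability score is confluency expressed relative to resting cells. Compounds were called viable if both masks exceeded 70% of resting cells.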

[4] = agonist: CpG ODN 1826 0.5 ug/mL

SMILES | NF-kB reporter [1, 4] | NF-kB reporter ([1]; agonist: LPS 0.1 ug/mL) | NF-kB reporter ([1]; agonist: MPLA […]) | IRF reporter ([2]; agonist: 3'3'-cGAMP 10 ug/mL) | IRF reporter ([2]; agonist: LPS 0.1 ug/mL) | IRF reporter ([2]; agonist: MPLA […]) | viability score [3]
CC(O)(P(=O)(O)O)P(=O)(O)O | 0.76 ± 0.033 | 0.997 ± 0.1 | 1.08 ± 0.079 | 0.956 ± 0.069 | 1.14 ± 0.27 | 1.26 ± 0.4 | 0.98 (active)
COC(=O)C(CCSC)NC(=O)c1cc(OC)c(OC)c(OC)c1 (centres undefined) | 1.08 ± 0.18 | 1.09 ± 0.096 | 1.1 ± 0.14 | 1.02 ± 0.031 | 0.923 ± 0.089 | 1.07 ± 0.12 | 0.712 (active)
CCCCOc1ccc(CC(=O)NO)cc1 | 1.69 ± 0.38 | 1.56 ± 0.37 | 1.34 ± 0.076 | 0.241 ± 0.0073 | 0.87 ± 0.19 | 0.815 ± 0.062 | 0.999 (active)
COCCN1CCC(NC(=O)c2cccc3ccccc23)CC1 | 1.16 ± 0.099 | 1.06 ± 0.096 | 0.958 ± 0.039 | 0.992 ± 0.083 | 1.02 ± 0.072 | 1.04 ± 0.12 | 0.998 (active)
Brc1ccc(CN2C3=NCCCN3c3ccccc32)cc1.Cl | 0.263 ± 0.023 | 0.826 ± 0.054 | 1.34 ± 0.092 | 0.735 ± 0.089 | 0.984 ± 0.049 | 0.905 ± 0.11 | 0.96 (active)
Cc1ccc(N2C(=O)C(=CC3CC=CCC3)SC2=S)cc1 (centres undefined) | 0.652 ± 0.054 | 0.835 ± 0.039 | 0.817 ± 0.076 | 0.397 ± 0.022 | 1.04 ± 0.075 | 0.963 ± 0.1 | 0.973 (active)
CCN(CC)C(=O)Nc1ccc(OCC(O)CNC(C)(C)C)c(C(C)=O)c1 (centres undefined) [Prestw-1132] | 1.41 ± 0.08 | 1.01 ± 0.062 | 1.16 ± 0.079 | 0.979 ± 0.059 | 1.44 ± 0.15 | 1.29 ± 0.12 | 0.997 (active)
CC(=O)CCc1oc2ccc([N+](=O)[O-])cc2c1-c1ccc(C)o1 | 1.04 ± 0.12 | 0.837 ± 0.065 | 0.825 ± 0.084 | 0.817 ± 0.048 | 0.849 ± 0.12 | 0.713 ± 0.17 | 0.973 (active)
CC(C)(C)c1ccc(-c2nc(-c3cccc([N+](=O)[O-])c3)no2)cc1 | 1.06 ± 0.1 | 0.972 ± 0.091 | 0.964 ± 0.025 | 1.02 ± 0.071 | 1.01 ± 0.098 | 1.05 ± 0.17 | 0.995 (active)
CCOc1ccccc1OCCCCOc1ccc(I)cc1 | 1.12 ± 0.18 | 1 ± 0.12 | 0.937 ± 0.11 | 0.967 ± 0.025 | 0.994 ± 0.098 | 1.18 ± 0.17 | 1 (active)
CN(C)CCCN(C(=O)Cc1ccc(F)cc1)c1nc2ccc(Cl)cc2s1.Cl | 0.447 ± 0.029 | 0.503 ± 0.079 | 1.08 ± 0.1 | 0.799 ± 0.035 | 0.714 ± 0.066 | 2.19 ± 0.47 | 0.0615 (inactive)
O=C(O)CCCNCP(=O)(O)CCc1ccccc1 | 0.97 ± 0.099 | 0.91 ± 0.093 | 0.881 ± 0.083 | 0.964 ± 0.048 | 0.989 ± 0.14 | 0.963 ± 0.19 | 1.03 (active)
C=CCn1c(=N)n(CC(O)c2ccco2)c2ccccc21.Cl (centres undefined) | 1.15 ± 0.13 | 0.961 ± 0.1 | 1.21 ± 0.056 | 1.07 ± 0.17 | 1.03 ± 0.043 | 0.936 ± 0.061 | 1 (active)
CC(Nc1ccc(N)cc1)=C1C(=O)c2ccccc2C1=O | 0.913 ± 0.083 | 0.855 ± 0.043 | 1.01 ± 0.09 | 0.888 ± 0.059 | 1.49 ± 0.1 | 1.68 ± 0.15 | 1 (active)
CCC(=O)Nc1ccc(NC(=O)c2ccccc2OC)cc1 | 0.932 ± 0.086 | 1.04 ± 0.083 | 0.997 ± 0.064 | 1 ± 0.042 | 1.25 ± 0.087 | 0.969 ± 0.076 | 1.01 (active)
CN1CCN(CCCN2c3ccccc3Sc3ccc(C(F)(F)F)cc32)CC1.Cl.Cl | 0.958 ± 0.043 | 1.03 ± 0.11 | 1.3 ± 0.11 | 0.788 ± 0.056 | 1.12 ± 0.22 | 1.22 ± 0.39 | 1.02 (active)
CCC(=O)Nc1ccc(S(=O)(=O)NCC2CCN(Cc3ccccc3)CC2)c(C)c1 | 0.787 ± 0.038 | 0.961 ± 0.076 | 1.08 ± 0.058 | 1.14 ± 0.053 | 1.37 ± 0.23 | 1.49 ± 0.43 | 0.967 (active)
CCN(CC)S(=O)(=O)c1ccc(C(=O)Nc2cc(C)nn2-c2nc(C)c(C)c(=O)[nH]2)cc1 | 0.153 ± 0.012 | 0.267 ± 0.065 | 0.434 ± 0.015 | 0.883 ± 0.05 | 0.957 ± 0.099 | 0.994 ± 0.086 | 0.99 (active)
O=C(CSc1nc[nH]n1)NC(c1ccccc1)c1ccccc1 | 0.77 ± 0.077 | 0.86 ± 0.053 | 1.01 ± 0.088 | 0.51 ± 0.033 | 1.33 ± 0.096 | 1.62 ± 0.17 | 1.01 (active)
CCS(=O)(=O)N1CCC(Oc2cc(C)nc(C)n2)CC1 | 1.23 ± 0.07 | 0.996 ± 0.086 | 0.963 ± 0.046 | 0.982 ± 0.05 | 1.05 ± 0.049 | 0.916 ± 0.093 | 0.997 (active)
CC1=NN(c2ccc(Cl)cc2)C(=O)C1=Cc1c(C)nn(-c2ccc(C)cc2C)c1O | 1.01 ± 0.13 | 0.866 ± 0.097 | 0.944 ± 0.051 | 0.891 ± 0.031 | 1.06 ± 0.085 | 1.15 ± 0.17 | 0.998 (active)
CCOC(=O)c1sc(NN=Cc2cccc(Cl)c2)nc1C | 1.04 ± 0.12 | 1.06 ± 0.059 | 0.89 ± 0.053 | 0.849 ± 0.039 | 1.57 ± 0.23 | 1.18 ± 0.18 | 1.01 (active)
COc1ccc(C2Nc3ccc(C(=O)c4ccccc4)cc3NC3=C2C(=O)CCC3)c(OC)c1 (centres undefined) | 0.77 ± 0.06 | 0.844 ± 0.04 | 1.08 ± 0.095 | 0.933 ± 0.047 | 1.41 ± 0.11 | 1.58 ± 0.17 | 1.01 (active)
CCc1ccc(NC(=O)CSc2nc3c([nH]c4ccccc43)c(=O)n2C)cc1 | 0.809 ± 0.053 | 0.745 ± 0.06 | 0.776 ± 0.061 | 1 ± 0.08 | 1.13 ± 0.14 | 1.07 ± 0.18 | 0.483 (inactive)
Cc1nc(-c2ccc(OCC(C)C)c(C#N)c2)sc1C(=O)O | 0.891 ± 0.14 | 0.957 ± 0.34 | 1.02 ± 0.065 | 0.883 ± 0.048 | 0.973 ± 0.3 | 1.06 ± 0.22 | 1 (active)
CC(O)(CNC(=O)CSc1ccc(F)cc1)c1ccc(-c2ccccc2)cc1 (centres undefined) | 1.02 ± 0.067 | 0.973 ± 0.092 | 0.935 ± 0.038 | 0.685 ± 0.049 | 1.11 ± 0.072 | 0.921 ± 0.1 | 0.992 (active)
C=CCn1c(-c2ccc(OC)cc2)cnc1SCC(=O)N1CCc2ccccc21 | 0.967 ± 0.12 | 1.06 ± 0.09 | 1.09 ± 0.18 | 0.927 ± 0.1 | 1.03 ± 0.062 | 0.962 ± 0.11 | 1 (active)
